Bioassay records deposited in PubChem by National Center for Advancing Translational Sciences (NCATS).
Compounds with a hit are over-represented: about 6.2% of the library has one in this group of screens.
LASV entry inh – Lassa virus entry inhibition. Lassa virus pseudotype entry inhibition, cell reporter. Potency, µM (titrated, usually from 37.9 µM), hits mostly inhibitors. actives 1.2% (n = 300,000). AID 540256; calls by dose curve; tested in HEK293 cells; further: nearly all actives have a fitted effect of over 50% in size
Marburg entry inh – blocks Marburg virus binding to or entry into cells. Marburg virus pseudotyped entry inhibition, cell reporter. Potency, µM (doses to about 37.8 µM), hits mostly inhibitors. actives 1.8% (n = 300,000). AID 540276; calls by dose curve; tested in HEK293 cells
HCMV antiviral – human cytomegalovirus inhibition. HFF cells, HCMV-luciferase reporter, 72 h; stronger effect = lower value. activity change, negative = inhibition, % at 57.5 µM. actives 4.5% (n = 410,000); in the data active means activity change below about -60%; inconclusive means no clear call, values can overlap the other calls; inactive means above about -39%
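Luciferase read-out from HCMV-luciferase-infected HFFs (MOI 1 PFU/cell) 72 h post infection at 37C; compounds added after 16 h cell attachment; activity normalized between buffer-only basal and Salinomycin (10uM) inhibitor controls.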
FMDV inh – antivirals against foot and mouth disease virus; FMDV antiviral cell-based qHTS; Potency, µM (doses to about 57.9 µM), usual class: inhibitors; actives 1.2% (n = 410,000); AID 1159524; calls by dose curve; tested in HEK293T cells; further: read-out not given here; nearly all actives have a fitted effect of over 45% in size
Hits are given with their value; 0 = inactive; ? = inconclusive; - = no result shown; ! = not confirmed by another sample.

SMILES	LASV entry inh	Marburg entry inh	HCMV antiviral	FMDV inh
CCN(CC)S(=O)(=O)c1ccc(NC(=O)c2ccc3c(=O)n4c(nc3c2)CCCCC4)cc1	?	?	-93	28µM
COC(=O)C1=CO[C@@H](OC2OC(CO)C(O)C(O)C2O)[C@@H]2[C@@H](C)[C@@H](O)C[C@H]12 (some centres not stated)	-	-	0	0
Cc1ccccc1NC(=O)c1ccc(C)c(S(=O)(=O)N2CCN(C)CC2)c1	-	-	0	0
Nc1c(N(CCC2=CCCCC2)C(=O)COc2ccc(F)cc2Cl)c(=O)[nH]c(=O)n1Cc1ccccc1	-	-	-98.0	?
COc1cc(C2CC(=O)NC3=C2C(=O)CC(C)(C)C3)cc(OC)c1O (configuration not stated)	0	?	0	0
Fc1cccc(NC(=S)N2CCN(c3ccccn3)CC2)c1	13µM	0	0	0
O=[N+]([O-])c1ccc(Nc2nc(NC3CCCCC3)nc(N3CCCC3)n2)cc1	0	?	-73	0
Cc1ccc(-n2nc3c(=O)n(C(C)C(=O)NCc4ccccc4Cl)nc(C)c3c2C)cc1 (configuration not stated)	-	-	-91.7	?
O=C(O)c1cccc(NS(=O)(=O)c2ccc(C3CCCCC3)cc2)c1	?	?	-	0
CCOc1ccccc1N(CC(=O)Nc1cccc(OC)c1)S(=O)(=O)c1ccccc1	?	?	-106.9	0
O=C(NCc1ccc2c(c1)CCN2C(=O)c1ccncc1)c1ccccc1F	0	-	0	0
CC(=O)Nc1ccc(Nc2nc(C)nc3c2oc2ccccc23)cc1	?	?	0	?
CCOC(=O)N1CCN(c2ccccc2O)CC1	0	0	0	0
O=C(CN1CCC(n2nnc3cc(F)ccc32)CC1)Nc1ccccc1N1CCOCC1	0	13µM!	?	?
CCCOc1ccc(CNC(=O)c2cc3oc4ccccc4c3n2C)cc1	-	?	-85.9	0
OC(c1ccc(F)cc1)c1nc(-c2ccccc2)cs1 (configuration not stated)	-	-	0	0
Cc1cccc(NC(=O)Nc2ccc([N+](=O)[O-])cc2)n1	-	-	-62	0
CCN(CC)NC(=O)Nc1ccccc1	0	0	0	0
COc1c(C)cc(C(=O)C2CCCN(Cc3c(C)n(C)n(-c4ccccc4)c3=O)C2)cc1C (configuration not stated)	0	?	-71	0
O=C(O)c1cccc(N2CCCCS2(=O)=O)c1	0	0	-100	0
O=C(c1cc2c(=O)oc3ccccc3c2s1)N1CCN(c2cccc(Cl)c2)CC1	0	0	-62.5	0
CCC(=O)Nc1ccc2c(c1)nc(CCN1CCN(c3ccccc3)CC1)n2C	-	-	0	0
Nc1n[nH]c(-c2ccccc2[N+](=O)[O-])n1	0	?	-96	0
O=C(NCC1CCS(=O)(=O)C1)Oc1ccccc1 (configuration not stated)	0	0	-95.4	0
O=C(Nc1ccccc1)NN(C(=O)CCl)c1ccccc1	?	?	-102	20µM
SMILES	LASV entry inh	Marburg entry inh	HCMV antiviral	FMDV inh
Cn1cnc([N+](=O)[O-])c1Oc1cccc(O)c1	0	0	0	40µM
COc1cccc(C(=O)Nc2cccc(-c3ccccc3)c2)c1	-	-	0	0
CCc1ccccc1NC(=O)CCc1c(C)nc(SC)nc1C	0	0	0	0
COc1ncnc(OC)c1S(=O)(=O)Nc1ccc(C(F)(F)F)cc1	-	-	?	0
CCC(C)n1c(SCC(=O)/C(C#N)=C(\C)N)nc2ccccc2c1=O (configuration not stated)	?	?	0	0
CCOC(=O)CSc1nc(CC)nc2ccccc12	0	0	0	-
NC(N)=NN=C(c1ccc(F)cc1)c1ccc(C(F)(F)F)cc1	10µM	?	-77	0
CC(C)Cc1nc(Nc2ccccc2C#N)c2nnn(Cc3ccccc3)c2n1	?	?	0	0
CCc1ccc(/C=C2/SC(=S)N(CCCC(=O)Nc3ccccc3C(=O)O)C2=O)cc1	0	0	0	?
O=C(O)c1ccc(N/N=C/c2ccc(C(F)(F)F)cc2)cc1	1.3µM	1.6µM	0	?
Cc1cc(C(=O)CSc2nc3ccccc3[nH]2)c(C)n1C	?	?	0	0
CC1CC(N(C(=O)c2ccco2)c2ccccc2)c2ccccc2N1C(=O)c1ccco1 (configuration not stated)	0	?	0	0
COc1cccc2sc(N3CCN(C(=O)C4COc5ccccc5O4)CC3)nc12 (configuration not stated)	0	?	0	0
Cc1nc2ccccc2n1/N=C/c1ccc([N+](=O)[O-])s1	?	?	-81.8	?
Cc1cc(C)c2c(n1)SCC(=O)N2CC(=O)Nc1ccccc1C	0	0	0	0
c1ccc(CCNc2ccnc3cc4ccccc4cc23)cc1	-	?	-100.8	14.1µM
